Source: the supplement of paper PMC6897291

What was measured:
[1] = tested on: U-2932; experiment: growth inhibition by drug alone (1 - RLU/untreated control) (fraction); higher = stronger inhibition; details: 177Lu-lilotomab satetraxetan 0 ug/ml
Method in brief: (§1)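 With or without 18 h pretreatment by a radiolabelled anti-CD37 antibody conjugate (~600 MBq/mg; 0.5 µg/ml RIVA, 1 µg/ml U-2932), RIVA and U-2932 cells were washed and plated at 3,000 cells/well. Pre-printed compound doses were 10/100 nM for RIVA and 10/1,000 nM for U-2932. Growth inhibition uses RealTime-Glo RLU relative to the untreated no-drug wells. The calculation is 1 − RLU/mean of 48 such wells per plate, with reads daily from day 3 after 1 h at 37°C.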

[2] = tested on: RIVA; experiment: as above; details: 177Lu-lilotomab satetraxetan 0 ug/ml
Method in brief: as §1

[3] = tested on: U-2932; experiment: growth inhibition by drug plus 177Lu-lilotomab satetraxetan (1 - RLU/untreated control) (fraction); higher = stronger inhibition; details: 177Lu-lilotomab satetraxetan 1 ug/ml
Method in brief: as §1

[4] = tested on: RIVA; experiment: as above; details: 177Lu-lilotomab satetraxetan 0.5 ug/ml
Method in brief: as §1

Structure (SMILES) | growth inhibition by drug alone ([1]; 10 nM, time (day): 3) | growth inhibition by drug alone ([1]; 10 nM, time (day): 4) | growth inhibition by drug alone ([1]; 10 nM, time (day): 5) | growth inhibition by drug alone ([1]; 10 nM, time (day): 6) | growth inhibition by drug alone ([1]; 1000 nM, time (day): 3) | growth inhibition by drug alone ([1]; 1000 nM, time (day): 4) | growth inhibition by drug alone ([1]; 1000 nM, time (day): 5) | growth inhibition by drug alone ([1]; 1000 nM, time (day): 6) | growth inhibition by drug alone ([2]; 10 nM, time (day): 3) | growth inhibition by drug alone ([2]; 10 nM, time (day): 4) | growth inhibition by drug alone ([2]; 10 nM, time (day): 5) | growth inhibition by drug alone ([2]; 10 nM, time (day): 6) | growth inhibition by drug alone ([2]; 100 nM, time (day): 3) | growth inhibition by drug alone ([2]; 100 nM, time (day): 4) | growth inhibition by drug alone ([2]; 100 nM, time (day): 5) | growth inhibition by drug alone ([2]; 100 nM, time (day): 6) | growth inhibition by drug plus 177Lu-lilotomab satetraxetan ([3]; 10 nM, time (day): 3) | growth inhibition by drug plus 177Lu-lilotomab satetraxetan ([3]; 10 nM, time (day): 4) | growth inhibition by drug plus 177Lu-lilotomab satetraxetan ([3]; 10 nM, time (day): 5) | growth inhibition by drug plus 177Lu-lilotomab satetraxetan ([3]; 10 nM, time (day): 6) | growth inhibition by drug plus 177Lu-lilotomab satetraxetan ([3]; 1000 nM, time (day): 3) | growth inhibition by drug plus 177Lu-lilotomab satetraxetan ([3]; 1000 nM, time (day): 4) | growth inhibition by drug plus 177Lu-lilotomab satetraxetan ([3]; 1000 nM, time (day): 5) | growth inhibition by drug plus 177Lu-lilotomab satetraxetan ([3]; 1000 nM, time (day): 6) | growth inhibition by drug plus 177Lu-lilotomab satetraxetan ([4]; 10 nM, time (day): 3) | growth inhibition by drug plus 177Lu-lilotomab satetraxetan ([4]; 10 nM, time (day): 4) | growth inhibition by drug plus 177Lu-lilotomab satetraxetan ([4]; 10 nM, time (day): 5) | growth inhibition by drug plus 177Lu-lilotomab satetraxetan ([4]; 10 nM, time (day): 6) | growth inhibition by drug plus 177Lu-lilotomab satetraxetan ([4]; 100 nM, time (day): 3) | growth inhibition by drug plus 177Lu-lilotomab satetraxetan ([4]; 100 nM, time (day): 4) | growth inhibition by drug plus 177Lu-lilotomab satetraxetan ([4]; 100 nM, time (day): 5) | growth inhibition by drug plus 177Lu-lilotomab satetraxetan ([4]; 100 nM, time (day): 6)
CN1CCN(c2cccc(Nc3nc4c(-c5ccc(S(C)(=O)=O)cc5)cccn4n3)c2)CC1 | 0.0344 | 0.0428 | 0.0368 | 0.113 | 0.028 | 0.0442 | 0.0461 | 0.102 | -0.0335 | -0.0683 | -0.203 | -0.505 | -0.0314 | -0.0426 | -0.0675 | -0.155 | 0.0292 | 0.0656 | 0.062 | 0.17 | -0.0239 | 0.0604 | 0.101 | 0.21 | 0.369 | 0.484 | 0.496 | 0.524 | 0.396 | 0.419 | 0.425 | 0.401
CO[C@H]1C[C@@H]2CC[C@@H](C)[C@@](O)(O2)C(=O)C(=O)N2CCCC[C@H]2C(=O)O[C@H]([C@H](C)C[C@@H]2CC[C@@H](O)[C@H](OC)C2)CC(=O)[C@H](C)/C=C(\C)[C@@H](O)[C@@H](OC)C(=O)[C@H](C)C[C@H](C)/C=C/C=C/C=C/1C [Rapamycin (Sirolimus)] | 0.724 | 0.686 | 0.609 | 0.544 | 0.737 | 0.722 | 0.658 | 0.599 | 0.777 | 0.792 | 0.785 | 0.748 | 0.8 | 0.833 | 0.827 | 0.803 | 0.692 | 0.666 | 0.631 | 0.623 | 0.703 | 0.69 | 0.662 | 0.657 | 0.839 | 0.875 | 0.88 | 0.873 | 0.829 | 0.867 | 0.88 | 0.878
Nc1nc(Cl)nc2c1ncn2[C@H]1C[C@H](O)[C@@H](CO)O1 [Cladribine] | -0.0123 | -0.0135 | -0.0163 | 0.0971 | 0.943 | 0.966 | 0.98 | 0.987 | 0.0585 | 0.0126 | 0.00678 | 0.0233 | -0.00435 | 0.239 | 0.319 | 0.387 | 0.0179 | 0.0736 | 0.11 | 0.212 | 0.942 | 0.971 | 0.983 | 0.989 | 0.528 | 0.571 | 0.602 | 0.611 | 0.683 | 0.807 | 0.843 | 0.878
COc1cc(N2CCC(N3CCN(C)CC3)CC2)ccc1Nc1ncc(Cl)c(Nc2ccccc2S(=O)(=O)C(C)C)n1 | 0.0279 | 0.0267 | -0.0689 | -0.173 | 0.411 | 0.377 | 0.328 | 0.37 | -0.00616 | -0.0284 | -0.166 | -0.627 | -0.194 | -0.141 | -0.341 | -0.647 | -0.0224 | 0.0234 | 0.0221 | 0.0517 | 0.226 | 0.3 | 0.325 | 0.525 | 0.354 | 0.492 | 0.509 | 0.521 | 0.198 | 0.273 | 0.278 | 0.268
S=C(NCc1ccc2c(c1)OCO2)N1CCN(c2ncnc3c2oc2ccccc23)CC1 [Amuvatinib (MP-470)] | 0.138 | 0.0926 | -0.0674 | -0.0914 | 0.459 | 0.471 | 0.474 | 0.434 | 0.0683 | 0.0587 | 0.0228 | -0.162 | 0.05 | 0.0617 | 0.0713 | 0.0541 | 0.0425 | 0.101 | 0.162 | 0.177 | 0.465 | 0.477 | 0.498 | 0.561 | 0.627 | 0.668 | 0.684 | 0.68 | 0.641 | 0.642 | 0.661 | 0.677
CC[C@@H]1C(=O)N(C)c2cnc(Nc3ccc(C(=O)N[C@H]4CC[C@H](N5CCN(CC6CC6)CC5)CC4)cc3OC)nc2N1C(C)C [BI6727 (Volasertib)] | 0.335 | 0.327 | 0.308 | 0.37 | 0.962 | 0.975 | 0.98 | 0.982 | 0.23 | 0.19 | 0.153 | 0.0282 | 0.943 | 0.962 | 0.969 | 0.971 | 0.255 | 0.307 | 0.34 | 0.465 | 0.917 | 0.946 | 0.965 | 0.977 | 0.631 | 0.702 | 0.726 | 0.726 | 0.939 | 0.964 | 0.975 | 0.981
Cc1cn(-c2cc(NC(=O)c3ccc(C)c(Nc4nccc(-c5cccnc5)n4)c3)cc(C(F)(F)F)c2)cn1 [Nilotinib (AMN-107)] | 0.0488 | 0.0185 | -0.0493 | -0.187 | -0.0166 | 0.0185 | -0.0481 | -0.136 | -0.0335 | -0.0957 | -0.159 | -0.318 | -0.122 | -0.118 | -0.0918 | -0.17 | -0.0417 | -0.0287 | -0.0436 | 0.0203 | -0.141 | -0.0418 | -0.0875 | -0.155 | 0.372 | 0.516 | 0.522 | 0.537 | 0.362 | 0.471 | 0.491 | 0.466
Nc1ccn([C@@H]2O[C@H](CO)[C@@H](O)[C@@H]2O)c(=O)n1 [Cytarabine] | -0.00637 | 0.0194 | -0.0299 | -0.0808 | 0.484 | 0.568 | 0.585 | 0.6 | -0.0997 | -0.0678 | -0.108 | -0.326 | -0.231 | 0.0413 | 0.0792 | 0.023 | -0.0521 | 0.00463 | -0.0153 | -0.0601 | 0.688 | 0.801 | 0.859 | 0.89 | 0.51 | 0.601 | 0.632 | 0.644 | 0.655 | 0.771 | 0.793 | 0.81
Nc1nc(Cl)nc2c1ncn2[C@@H]1O[C@H](CO)[C@@H](O)[C@@H]1F [Clofarabine] | 0.0673 | 0.0292 | -0.0979 | -0.0594 | 0.929 | 0.958 | 0.972 | 0.979 | -0.085 | -0.0539 | -0.15 | -0.383 | 0.384 | 0.685 | 0.781 | 0.827 | 0.00886 | 0.0897 | 0.102 | 0.0953 | 0.925 | 0.961 | 0.977 | 0.985 | 0.51 | 0.568 | 0.575 | 0.586 | 0.872 | 0.923 | 0.943 | 0.959
CC[C@@H]1C(=O)N(C)c2cnc(Nc3ccc(C(=O)NC4CCN(C)CC4)cc3OC)nc2N1C1CCCC1 | 0.821 | 0.844 | 0.867 | 0.907 | 0.953 | 0.973 | 0.981 | 0.984 | 0.903 | 0.895 | 0.9 | 0.908 | 0.937 | 0.955 | 0.964 | 0.968 | 0.814 | 0.856 | 0.903 | 0.941 | 0.938 | 0.957 | 0.97 | 0.982 | 0.93 | 0.959 | 0.97 | 0.978 | 0.918 | 0.956 | 0.969 | 0.976
O=C(/C=C/c1cccnc1)NCCCCC1CCN(C(=O)c2ccccc2)CC1 | 0.935 | 0.894 | 0.825 | 0.783 | 0.982 | 0.985 | 0.984 | 0.985 | 0.983 | 0.983 | 0.982 | 0.979 | 0.981 | 0.982 | 0.982 | 0.98 | 0.909 | 0.859 | 0.812 | 0.758 | 0.984 | 0.985 | 0.986 | 0.988 | 0.991 | 0.991 | 0.99 | 0.99 | 0.99 | 0.99 | 0.991 | 0.991
COc1c(C)c2c(c(O)c1C/C=C(\C)CCC(=O)OCCN1CCOCC1)C(=O)OC2 [Mycophenolate mofetil (CellCept)] | 0.0454 | 0.0504 | -0.00114 | -0.00474 | 0.727 | 0.792 | 0.743 | 0.673 | 0.15 | 0.0186 | -0.0505 | -0.245 | 0.284 | 0.214 | 0.154 | 0.0335 | 0.0524 | 0.064 | 0.0624 | 0.115 | 0.826 | 0.893 | 0.89 | 0.878 | 0.413 | 0.511 | 0.534 | 0.55 | 0.554 | 0.581 | 0.583 | 0.539
Cn1c(=O)c(F)c(Nc2ccc(I)cc2F)c2c(=O)n(C[C@@H](O)CO)cnc21 | 0.14 | 0.135 | 0.0576 | -0.0158 | 0.131 | 0.169 | 0.099 | 0.12 | 0.0885 | 0.0594 | -0.0237 | -0.205 | -0.0966 | -0.077 | -0.161 | -0.342 | 0.103 | 0.169 | 0.176 | 0.21 | 0.189 | 0.254 | 0.249 | 0.347 | 0.522 | 0.484 | 0.489 | 0.487 | 0.579 | 0.588 | 0.55 | 0.496
CNCc1ccc(-c2[nH]c3cc(F)cc4c3c2CCNC4=O)cc1 | 0.062 | 0.0535 | 0.0443 | 0.155 | 0.0442 | 0.0462 | 0.0516 | 0.0343 | -0.0585 | -0.0309 | -0.0988 | -0.165 | -0.0509 | -0.0204 | -0.0791 | -0.0893 | 0.05 | 0.0426 | 0.0882 | 0.222 | 0.0393 | 0.0885 | 0.124 | 0.238 | 0.384 | 0.514 | 0.55 | 0.578 | 0.507 | 0.54 |  | 
